# Test results reported in PubChem BioAssay AID651871 (Sanford-Burnham Center for Chemical Genomics, 2012).
# Several values for one entry are separate records, joined by “and”; a condition that tells them apart may be missing. Equal entries are not always repeated.
# System: HL-1
# Assay: protection of cardiomyocytes from stress damage, SAR follow-up, cell-based, panel, H9c2 and HL-1, ATP luminescence, set 2 (AID 651871);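 further: cells exposed to stressor for 2 h before ATP readout; reference of the scale not given here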
# Details: H9c2/HL-1 cardiomyocytes, H2O2 oxidative stress; with H2O2, run 2, at 79 µM (top of the series)
row,Compound,activity (protection/inhibition)
1,COc1ccc2c(c1OC)C(=O)N1c3ccccc3C(=O)N(Cc3cccc(Cl)c3Cl)C21 (centres undefined),-0.168% and -1.52% and -3.02%
2,COc1ccc2nc(-c3cc(OC)c(OC)c(OC)c3)cc(C(=O)NCC(=O)Nc3ccc(C(C)=O)cc3)c2c1,27.5% and 38.9%
3,COc1cc(-c2cc(C(=O)Nc3cccc(C(=O)NCc4ccccc4)c3)c3ccccc3n2)cc(OC)c1OC,25%
4,CCOC(=O)c1cccc(NC(=O)CNC(=O)c2cc(-c3cc(OC)c(OC)c(OC)c3)nc3ccccc23)c1,44%
